LEDGF integ inh: blocks HIV-1 LEDGF/p75-dependent DNA integration | actives 0.64% (n = 370,000) | TR-FRET IN-LEDGF/p75 DNA integration, Eu/Cy5 | AID 743269 | inhibition, % at 3.7 µM;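 active = inhibition above the screen-wide mean plus 3 SD, cut at about 13% in these data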;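 also: signal is the Cy5 over europium emission ratio at 671 and 618 nm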
ABHD5-PLIN5 inh: blocks binding of human ABHD5 to perilipin-5. Q00G26+Q8WTS1. Split G. princeps luciferase complementation, luminescence, 4 h. inhibition, % at 4 µM. actives 0.78% (n = 360,000);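 active = inhibition above the mean inhibition across every tested compound plus 3 SD, cut at about 22% in these data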
MBD2 DNA inh: MBD2-methylated oligo binding inhibition; Q9UBB5; TR-FRET, MBD2 binding to methylated oligonucleotide; inhibition, % at 4.4 µM; actives 0.31% (n = 370,000); AID 686964; in the data active = inhibition above about 13%
rCAG binder: binds r(CAG) RNA repeats. r(CAG) RNA repeat, TO-PRO-1 dye displacement fluorescence. inhibition, % at 3 µM. actives 1.3% (n = 370,000). AID 651821;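 active = inhibition above the plate cutoff, the mean of all test compounds on that plate plus 3 SD, cut at about 35% in these data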;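 also: higher means more dye released from RNA so lower well fluorescence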
UHRF1 MBD2 ctr: human UHRF1 methylated DNA binding inhibitors; inhibition, % at 4.4 µM; actives 0.75% (n = 370,000); Q96T88; UHRF1 binding to methylated oligo, TR-FRET; in the data active = inhibition above about 21%;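 also: UHRF1 SRA domain binding a hemimethylated CpG hairpin DNA probe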
PRMT1 FP inh: blocks human protein arginine methyltransferase 1; recombinant PRMT1, activity-based probe fluorescence polarization; inhibition, % at 2.79 µM; actives 1.3% (n = 370,000);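 active = inhibition above about 21% made by adding two undisclosed values, limit read from the data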
Target sequence (Q99873 whole entry, looked up): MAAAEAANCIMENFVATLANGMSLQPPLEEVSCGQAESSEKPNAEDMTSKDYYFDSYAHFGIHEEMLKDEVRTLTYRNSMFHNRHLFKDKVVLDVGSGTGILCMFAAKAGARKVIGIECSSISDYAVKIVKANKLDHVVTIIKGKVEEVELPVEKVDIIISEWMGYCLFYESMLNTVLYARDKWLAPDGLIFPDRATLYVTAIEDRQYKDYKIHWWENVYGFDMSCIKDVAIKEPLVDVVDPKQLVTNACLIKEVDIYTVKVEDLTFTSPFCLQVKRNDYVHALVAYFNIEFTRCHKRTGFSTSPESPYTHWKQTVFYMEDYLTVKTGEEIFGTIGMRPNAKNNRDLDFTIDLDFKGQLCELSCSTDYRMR
Numbers stand for hits; - = inactive; . = no result given. Compounds with a hit are over-represented: about 4.1% of the library has one in this group of screens.

SMILES	LEDGF integ inh	ABHD5-PLIN5 inh	MBD2 DNA inh	rCAG binder	UHRF1 MBD2 ctr	PRMT1 FP inh
CCOC(=O)c1ccc(NC(=O)OC[C@@H]2CSCCS(=O)(=O)N2)cc1	-	.	-	-	-	-
CCOc1ccccc1N(CC(=O)NC1CCCCC1)C(=O)c1nsc(Cl)c1Cl	-	-	-	-	22	-
Cc1ccc(Nc2n[nH]c(=S)s2)cc1F	-	-	-	-	-	21.5
CCOC(=O)C1=NOC(C(C)=O)(C(=O)Nc2cc(C)cc(C)c2)C1 (configuration not stated)	-	.	-	-	-	-
Cc1sc2nc(SCC(=O)NCc3ccco3)n(C)c(=O)c2c1C	-	-	-	-	-	-
O=C1[C@H](c2ccccc2)[C@@H](c2ccncc2)N1c1ccncc1	-	.	-	-	-	-
O=C(Nc1ccc(F)cc1)OCc1cn(Cc2ccccc2Cl)nn1	-	.	-	-	-	-
COC(=O)[C@]12C[C@H](CC(=O)NCCc3ccccc3OC)C(=O)N(CCC3=CCCCC3)C1=C[C@H](COCc1ccccc1)O[C@@H]2C	-	.	-	-	-	-
CCOC(=O)C1=CCC(c2ccc([N+](=O)[O-])cc2)N(S(=O)(=O)c2ccc(C)cc2)C1 (configuration not stated)	-	.	-	-	-	-
O=C(O)CNC(=O)c1ccc(N2CCOCC2)cc1[N+](=O)[O-]	-	-	-	-	-	-
O=C(NC1CCCC1)c1ccccc1OCc1ccccc1	-	-	-	-	39.1	-
COCc1cc(C)nc(OCC(=O)N/N=C/c2ccc(OC)c(O)c2)c1C#N	-	-	-	-	36.3	-
CC(SC(=S)N1CCCC1)C(=O)O (configuration not stated)	-	-	-	-	24	-
O=C(NCCc1ccccc1Cl)[C@@H]1CCCN1C(=O)[C@@H](NC(=O)N1CCOCC1)C1CCCCC1	-	.	-	-	-	-
Cc1ccc(OCC(=O)c2ccc(Cl)s2)c([N+](=O)[O-])n1	-	-	-	-	-	24
COc1ccccc1C(=O)NC1CCCCN(Cc2cccc(C(F)(F)F)c2)C1=O (configuration not stated)	-	.	-	-	-	-
COc1ccc(NCC(=O)N2CCCC2)cc1Cl	53	-	-	-	-	-
CCOC(=O)c1nc(NNC(=O)c2ccc([N+](=O)[O-])cc2)sc1C	-	-	-	36.8	-	-
CCn1c2c(n(C(C)=O)c1=O)C[C@@H](c1ccccc1)[C@@H](C)[C@@H](C(=O)N1CCCC1)C2	-	.	-	-	-	-
Cc1ccc(/C=C/C(=O)Nc2nc3ccccc3[nH]2)cc1	-	-	-	-	-	-
CCc1ccc(NC(=O)CSc2nccn(-c3ccc4c(c3)OCCO4)c2=O)cc1	-	-	-	-	-	22
C#CCOCCOCCOCCNc1nc(N2CCN(C(=O)CCCCCCCCCCNC(=O)[C@H](CCCCN)n3cc(C[C@@H](C)CC)nn3)CC2)nc(N2CCN(C(=O)CCCCCCCCCCNC(=O)[C@H](CCCCN)n3cc(C[C@@H](C)CC)nn3)CC2)n1	.	58.1	.	.	.	.
CC1(C(=O)Nc2cccc(C#N)c2)CCN1C(=O)C/C=C/c1ccccc1 (configuration not stated)	-	-	-	-	24.2	-
CCCCCn1c(=O)[nH]c2cc(C(=O)NCc3ccc4c(c3)OCO4)ccc2c1=O	-	-	-	-	30.0	-
CN1CCc2c(sc3c2C(=O)NC(c2cn(Cc4ccccc4)c4ccccc24)N3)C1 (configuration not stated)	-	-	-	-	-	-
SMILES	LEDGF integ inh	ABHD5-PLIN5 inh	MBD2 DNA inh	rCAG binder	UHRF1 MBD2 ctr	PRMT1 FP inh
Cc1cc(C)c2c(N)c(C(=O)C(C)(C)C)sc2n1	-	-	-	-	-	-
O=C(COc1ccc(Br)cc1)NNC(=O)c1cc(S(=O)(=O)N2CCOCC2)ccc1Cl	35	-	-	-	-	-
CC1CCC2(CC1)CCC2NCc1ccc(Cl)c(Cl)c1 (configuration not stated)	-	.	-	.	-	-
COCCn1c(SCC(=O)Nc2ccccc2OC)nc2ccccc2c1=O	-	-	-	-	-	-
CCCc1cc(=O)[nH]c(SCC(=O)c2ccc(S(=O)(=O)N3CCCC3)cc2)n1	-	-	-	-	-	22.0
CCCC(=O)N1CCN(c2ccc([N+](=O)[O-])cc2Cl)CC1	-	-	-	-	-	-
CCCc1nc2c(C)cc(Br)cn2c1Cc1ccc(C)cc1	-	-	-	-	22	-
O=C1CCC(=O)N1c1ccc(NCCc2cccc(F)c2)c([N+](=O)[O-])c1	-	-	-	-	-	-
